Experimental data: PubChem BioAssay (NCATS)
Inconclusive results are not listed. Values without a mark were called inactive. The source made the active and inactive calls. Calls come from the whole dose curve; as a rule, active = well fitted cell-killing curve with a large enough effect; inconclusive = small, poorly fitted or top-dose-only effect, or effect the other way; inactive = flat fitted curve, though single readings scatter. Where a SMILES comes first, the peptide text is derived from it. [ ]: non-standard residue; d: D form. ξ: configuration not given here. ξPhe(βξ-Me) = CC(c1ccccc1)C(N)C(=O)O; GABA = NCCCC(=O)O

test system: C33A; experiment: Primary qHTS to identify gynecologic anti-cancer compounds using libraries of approved drugs and bioactive compounds (AID 1345084); conditions: Gynecologic cancer cell panel viability, ATPlite luminescence, 48 h; series mostly up to 57.5 µM; activity change, negative = cytotoxicity: at the top concentration; note: nearly all actives have a fitted effect of over 55% in size
Method in brief: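 Five-concentration response, 48 h; readout is ATP-driven luciferase luminescence.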
% is set by controls: 0 for no effect and ±100 for the full control effect; potency is the fitted concentration of half-maximal effect.

Structure (SMILES) | activity change, negative = cytotoxicity | Potency
COC(=O)C1C(CC(C)=O)C=CC(O)C12Oc1cc(C)cc(O)c1C2=O (stereo not drawn) | 3.57% [at 38.5 µM] | 
CC1(C)CCC[C@@]2(C)[C@H]1[C@H](O)C=C1COC(=O)[C@@]12O | 3.42% | 
O=C(O)Cc1nn(Cc2nc3cc(C(F)(F)F)ccc3s2)c(=O)c2nccnc12 | 0.202% | 
CC1CCC2(C(=O)OC3OC(CO)C(O)C(O)C3O)CCC3(C(=O)O)C(=CCC4C5(C)CCC(OC6OC(C)C(O)C(O)C6O)C(C)(C)C5CCC43C)C2C1C (stereo not drawn) | -3.3% [at 25.3 µM] | 
CC(CO[C@@H]1O[C@H](COC(=O)/C=C/c2ccc(O)c(O)c2)[C@@H](O)[C@H](O)[C@H]1O)C1(O)COC(=O)C1 (stereo partly drawn) | -4.74% [at 25.3 µM] | 
CCCCN(CCCC)C(=O)CN1C[C@H](c2ccc3c(c2)OCO3)[C@@H](C(=O)O)[C@@H]1c1ccc(OC)cc1 | 4.74% | 
CC(C)C(=O)O[C@@H]1[C@@H](O)[C@@H](O[C@H]2O[C@H](CO)[C@@H](O)[C@H](O)[C@H]2O)O[C@H](CO)[C@H]1O | -1.4% [at 25.3 µM] | 
CC1(C)CC[C@]2(C(=O)O)CC[C@]3(C)C(=CCC4[C@@]5(C)CCC(O[C@@H]6OC[C@H](O)[C@H](O)[C@H]6O[C@@H]6O[C@H](CO)[C@@H](O)[C@H](O)[C@H]6O)[C@@](C)(CO)C5CC[C@]43C)[C@@H]2C1 (stereo partly drawn) | -2.56% [at 25.3 µM] | 
CCc1c(CC(N)=O)c2cc(OCCCP(=O)(O)O)ccc2n1Cc1ccccc1 | 4.44% | 
COc1ccc(C[C@H](N)C(=O)N[C@H]2[C@@H](O)[C@H](n3cnc4c(N(C)C)ncnc43)O[C@@H]2CO)cc1 |  | 2820 nM (active)
COC(=O)C1=CO[C@@H](O[C@@H]2O[C@H](CO)[C@@H](O)[C@H](O)[C@H]2O)[C@@H]2[C@@H](C(=O)OC)[C@@H](O)C(O)[C@H]12 (stereo partly drawn) | 15.4% [at 25.3 µM] | 
CC(C)CC1NC(=O)C(C(C)c2ccccc2)NC(=O)C(C(C)C)NC(=O)C(C)NC(=O)CCCNC(=O)C(Cc2c[nH]c3ccccc23)NC(=O)C(C)NC1=O (stereo not drawn) (cyclo([GABA]AV[ξPhe(βξ-Me)]LAW); configuration not given here) | 0.0078% [at 25.3 µM] | 
C=C1CCC2C(C)(C)C(O)CCC2(C)C1CCC(C)CCOC(=O)CCC(=O)O (stereo not drawn) | 7.2% [at 25.3 µM] | 
COc1cc(C)c(C(=O)O[C@H]2[C@@H](O)[C@H](n3ccc(=O)[nH]c3=O)O[C@@H]2CO)c(OC)c1 | 0.514% [at 25.3 µM] | 
COC(=O)C1=COC(O[C@@H]2O[C@H](CO)[C@@H](O)[C@H](O)[C@H]2O)/C(=C\COC(=O)c2ccc(OC3OC(CO)C(O)C(O)C3O)c(OC)c2)C1CC(=O)OCCc1ccc(O)cc1 (stereo partly drawn) | 7.7% [at 11.6 µM] | 
COc1cc(CC(COC2OC(CO)C(O)C(O)C2O)c2cc(/C=C/CO)cc(OC)c2O)ccc1O (stereo not drawn) | 3.3% [at 25.3 µM] | 
CC1(C)C[C@H]2C3=CCC4[C@@]5(C)CC[C@H](O[C@H]6O[C@H](C(=O)O)[C@@H](O)[C@H](O)[C@H]6O[C@H]6O[C@H](CO)[C@@H](O)[C@H](O)[C@H]6O[C@@H]6O[C@H](CO)[C@@H](O)[C@H](O)[C@H]6O)[C@](C)(CO)C5CC[C@@]4(C)[C@]3(C)CC[C@@]2(C)[C@H](O[C@@H]2OC[C@H](O)[C@H](OC3O[C@H](CO)[C@@H](O)[C@H](O)[C@H]3O)[C@H]2O)[C@@H]1O (stereo partly drawn) | 3.46% [at 6.55 µM] | 
O=C1N(CC2CCCCN2)CCN1c1ccccc1 (stereo not drawn) | -3.84% | 
CCCOc1ccn2c(C(C)=O)cc(-c3ccccc3S(C)(=O)=O)c2c1 | 5.13% | 

Structure (SMILES) | activity change, negative = cytotoxicity | Potency
COc1cc(/C=C/C(=O)O[C@H]2[C@H](O)[C@@H](CO)O[C@@]2(CO)O[C@H]2O[C@H](COC(=O)c3ccc(O)cc3)[C@@H](O)[C@H](O)[C@H]2O)cc(OC)c1OC | 1.78% [at 25.3 µM] | 
OC[C@H]1O[C@@H](n2cnc3c2NC=NC[C@H]3O)C[C@@H]1O | 9.87% | 
CNc1nc(Nc2cnn([C@H]3CCN(C4COC4)C[C@@H]3F)c2Cl)ncc1C(F)(F)F | 4.87% | 
CCCCS(=O)(=O)Nc1ncnc(OCCOc2ncc(Br)cn2)c1-c1ccc(Br)cc1 | 3.51% | 
CC/C=C/CC1=C(CCCCCCCC(=O)O)CCC1=O | 16.3% | 
C[C@@H]1O[C@@H](OC[C@H]2O[C@@H](OCCc3ccccc3)[C@H](O)[C@@H](O)[C@@H]2O)[C@H](O)[C@H](O)[C@H]1O | 2.5% [at 25.3 µM] | 
C=C[C@](C)(CC/C=C(\C)C(=O)O)O[C@@H]1OC[C@H](O)[C@H](O)[C@H]1O | 4.74% [at 38.5 µM] | 
FC(F)(F)c1cc(C(F)(F)F)c2ccc3nc(-c4nnco4)cn3c2n1 | 4.63% | 
C[C@@H]1O[C@@H](OC[C@H]2O[C@@H](OCC3CCC4CC3C4(C)C)[C@H](O)[C@@H](O)[C@@H]2O)[C@H](O)[C@H](O)[C@H]1O (stereo partly drawn) | 4.87% [at 25.3 µM] | 
O=C1[C@H](O[C@@H]2O[C@H](CO)[C@@H](O)[C@H](O)[C@H]2O)Oc2ccccc2N1O | -1.43% [at 38.5 µM] | 
C[C@@H]1O[C@@H](O[C@H]2[C@H](OC(=O)[C@]34CCC(C)(C)C[C@H]3C3=CCC5[C@@]6(C)C[C@H](O)[C@H](O[C@@H]7O[C@H](CO[C@@H]8OC[C@H](O)[C@H](O)[C@H]8O)[C@@H](O)[C@H](O)[C@H]7O)C(C)(C)C6CC[C@@]5(C)[C@]3(C)C[C@H]4O)OC[C@@H](O)[C@@H]2O)[C@H](O)[C@H](O[C@@H]2OC[C@](O)(CO)[C@H]2O)[C@H]1O[C@@H]1OC[C@H](O)[C@H](O[C@@H]2OC[C@@H](O)[C@H](O)[C@H]2O)[C@H]1O (stereo partly drawn) | -0.101% [at 6.55 µM] | 
COC(=O)C1C(c2ccc(O)cc2)C(C(=O)OC)C1c1ccc(O)cc1 (stereo not drawn) | 1.99% [at 38.5 µM] | 
CCN[C@@H]1C[C@H](N)[C@@H](O[C@H]2OC(CN)=CC[C@H]2N)[C@H](O)[C@H]1O[C@H]1OC[C@](C)(O)[C@H](NC)[C@H]1O |  | inactive
CCOC(=O)[C@H]1O[C@@H]1C(=O)N[C@@H](CC(C)C)C(=O)NCCC(C)C | 11% | 
CC(=O)N1c2ccccc2C2(O)CC3C(=O)NC(CC(C)C)C(=O)N3C12 (stereo not drawn) | -10.9% [at 38.5 µM] | 
CC(C)=CCC/C(C)=C/CC/C(C)=C/CC[C@]1(C)CCc2cc(O)cc(C)c2O1 | -4.63% [at 25.3 µM] | 
O=C(c1ccc(NS(=O)(=O)c2cccc3cccnc23)cc1)N1CCN(CC2CC2)CC1 | 26.1% | 
COc1cc(N2CCC(O)CC2)ccc1Nc1cc(Nc2ccccc2S(=O)(=O)C(C)C)c2cc[nH]c2n1 | -2.29% [at 38.5 µM] | 
C[C@@H]1O[C@@H](O[C@H]2[C@H](OC(=O)[C@]34CCC(C)(C)C[C@H]3C3=CCC5[C@@]6(C)C[C@H](O)[C@H](O[C@@H]7O[C@H](CO)[C@@H](O[C@@H]8O[C@H](CO)[C@@H](O)[C@H](O)[C@H]8O)[C@H](O)[C@H]7O)[C@@](C)(CO)C6[C@H](O)C[C@@]5(C)[C@]3(C)C[C@H]4O)OC[C@H](O)[C@@H]2O)[C@H](O)[C@H](O)[C@H]1O[C@@H]1OC[C@@H](O)[C@H](O[C@@H]2OC[C@](O)(CO)[C@H]2O)[C@H]1O (stereo partly drawn) | 12.9% [at 6.55 µM] | 
